Results from PubChem BioAssay (NCATS).
Records with an inconclusive call do not appear. A call without a number means that no potency is given here. Calls of active or inactive are those of the source. Calls follow the shape of the dose curve; as a rule, active = well fitted inhibition curve with a large enough effect; inconclusive = small, poorly fitted or top-dose-only effect; inactive = flat fitted curve, though single readings scatter.

Tests used:
Test in all cases: qHTS profiling for inhibitors of Plasmodium falciparum proliferation (AID 504749); also: nearly all actives have a fitted effect of over 60% in size
Conditions in all cases: P. falciparum in erythrocytes, SYBR Green DNA, 72 h; series mostly up to 12.8 µM
ATS189 = tested on: ATS189
Procedure, shortened: (§1)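 Infected RBCs, 0.3% parasitemia/2.5% Hct final; cpd 72 h, 37 C, 5% CO2; lysis buffer with saponin/triton/SYBR Green I, o/n RT dark; FI 485/535; norm. to artemisinin (0.29 uM) and DMSO.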

CP185 = tested on: CP185
Procedure, shortened: as §1

CP191 = tested on: CP191
Procedure, shortened: as §1

CP192 = tested on: CP192
Procedure, shortened: as §1

CP201 = tested on: CP201
Procedure, shortened: as §1

CP211 = tested on: CP211
Procedure, shortened: as §1

CP247 = tested on: CP247
Procedure, shortened: as §1

CP268 = tested on: CP268
Procedure, shortened: as §1

CP291 = tested on: CP291
Procedure, shortened: as §1

CP305 = tested on: CP305
Procedure, shortened: as §1

CP315 = tested on: CP315
Procedure, shortened: as §1

CP325 = tested on: CP325
Procedure, shortened: as §1

CP329 = tested on: CP329
Procedure, shortened: as §1

DIV30 = tested on: DIV30
Procedure, shortened: as §1

HB3 = tested on: HB3
Procedure, shortened: as §1

N140 = tested on: N140
Procedure, shortened: as §1

PC26 = tested on: PC26
Procedure, shortened: as §1

PC49 = tested on: PC49
Procedure, shortened: as §1

TAB113 = tested on: TAB113
Procedure, shortened: as §1

TAB165 = tested on: TAB165
Procedure, shortened: as §1
Potency is read from the fitted curve at half-maximal effect.

| SMILES | Potency (ATS189) | Potency (CP185) | Potency (CP191) | Potency (CP192) | Potency (CP201) | Potency (CP211) | Potency (CP247) | Potency (CP268) | Potency (CP291) | Potency (CP305) | Potency (CP315) | Potency (CP325) | Potency (CP329) | Potency (DIV30) | Potency (HB3) | Potency (N140) | Potency (PC26) | Potency (PC49) | Potency (TAB113) | Potency (TAB165) |
| --- | --- | --- | --- | --- | --- | --- | --- | --- | --- | --- | --- | --- | --- | --- | --- | --- | --- | --- | --- | --- |
| C[C@H](CCC(=O)O)[C@H]1CC[C@@H]2[C@@H]3[C@@H](O)C[C@H]4C[C@@H](O)CC[C@@]4(C)[C@H]3CC[C@@]21C | inactive | inactive | inactive | inactive | inactive | inactive | inactive | inactive | inactive | inactive | inactive | inactive | inactive | inactive | inactive | inactive | inactive | inactive | inactive | inactive |
| CC(C)(C)NC[C@@H](O)COc1ccccc1C1CCCC1 | 3.16 µM (active) | 3.16 µM (active) | – | 6.42 µM (active) | – | – | – | – | 4.05 µM (active) | – | – | 4.55 µM (active) | – | 5.73 µM (active) | 3.16 µM (active) | 3.16 µM (active) | 6.42 µM (active) | 2.24 µM (active) | 3.98 µM (active) | 3.55 µM (active) |
| NC(=O)c1cc[n+](CC2=C(C(=O)[O-])N3C(=O)[C@@H](NC(=O)Cc4cccs4)[C@@H]3SC2)cc1 | inactive | inactive | inactive | inactive | inactive | inactive | inactive | inactive | – | inactive | inactive | inactive | inactive | inactive | inactive | inactive | inactive | inactive | inactive | inactive |
| c1ccc2c(c1)CCC[C@@H]2C1=NCCN1 | inactive | inactive | inactive | inactive | inactive | inactive | inactive | inactive | inactive | inactive | inactive | inactive | inactive | inactive | inactive | inactive | inactive | inactive | inactive | inactive |
| CN(C)CCOC(=O)[C@@H](c1ccccc1)C1(O)CCCC1 | inactive | inactive | inactive | inactive | inactive | inactive | – | inactive | inactive | inactive | inactive | inactive | inactive | inactive | inactive | inactive | – | inactive | inactive | inactive |
| Clc1ccc([C@H](Cn2ccnc2)OCc2c(Cl)cccc2Cl)c(Cl)c1 | 3.98 µM (active) | – | 3.16 µM (active) | – | – | – | 3.16 µM (active) | – | – | – | – | – | – | 7.21 µM (active) | 3.98 µM (active) | 3.16 µM (active) | 4.55 µM (active) | – | 3.98 µM (active) | 0.355 µM (active) |
| Cc1ccsc1/C=C\C1=NCCCN1C | inactive | inactive | inactive | inactive | inactive | inactive | inactive | inactive | inactive | inactive | inactive | inactive | inactive | inactive | inactive | inactive | inactive | inactive | inactive | inactive |
| Cc1cccc(CN2CCN([C@@H](c3ccccc3)c3ccc(Cl)cc3)CC2)c1 | – | – | – | – | inactive | inactive | – | inactive | inactive | inactive | inactive | inactive | inactive | – | – | – | – | inactive | – | – |
| O=C1O[C@@H]([C@@H](O)CO)[C@@H](O)[C@H]1O | inactive | inactive | inactive | inactive | inactive | inactive | inactive | inactive | inactive | inactive | inactive | inactive | inactive | inactive | inactive | inactive | inactive | inactive | inactive | inactive |
| CCCC[C@H](CC)CN1CN(C[C@@H](CC)CCCC)CC(C)(N)C1 | inactive | inactive | inactive | inactive | inactive | inactive | inactive | inactive | inactive | inactive | inactive | inactive | inactive | inactive | inactive | inactive | inactive | inactive | inactive | inactive |
| O=C(O)COCCN1CCN([C@@H](c2ccccc2)c2ccc(Cl)cc2)CC1 | inactive | inactive | – | inactive | inactive | inactive | inactive | inactive | inactive | inactive | inactive | inactive | inactive | inactive | – | inactive | inactive | inactive | inactive | inactive |
| Clc1ccc([C@H](Cn2ccnc2)OCc2csc3c(Cl)cccc23)c(Cl)c1 | – | – | – | – | – | – | – | inactive | – | – | – | – | – | 5.1 µM (active) | – | 3.98 µM (active) | 6.42 µM (active) | – | – | 2.24 µM (active) |
| CN1CCO[C@H](c2ccccc2)c2ccccc2C1 | – | – | inactive | inactive | inactive | inactive | – | – | inactive | inactive | inactive | – | inactive | – | inactive | – | inactive | inactive | – | – |
| COc1ccc([C@@H]2CC(=O)c3c(O)cc(O[C@H]4O[C@@H](CO[C@H]5O[C@@H](C)[C@@H](O)[C@@H](O)[C@@H]5O)[C@@H](O)[C@@H](O)[C@@H]4O)cc3O2)cc1O | inactive | inactive | inactive | – | inactive | inactive | inactive | inactive | inactive | inactive | inactive | inactive | inactive | inactive | inactive | inactive | inactive | inactive | inactive | inactive |
| CCN1CCC[C@@H](OC(=O)C(c2ccccc2)c2ccccc2)C1 | – | – | inactive | inactive | inactive | inactive | inactive | inactive | – | inactive | inactive | – | inactive | – | inactive | – | – | – | inactive | – |
| CC1(C)[C@@H](OC(=O)CCC(=O)O)CC[C@@]2(C)[C@H]1CC[C@@]1(C)[C@H]2C(=O)C=C2[C@H]3C[C@](C)(C(=O)O)CC[C@]3(C)CC[C@@]21C | inactive | inactive | inactive | inactive | inactive | inactive | inactive | inactive | inactive | inactive | inactive | inactive | inactive | inactive | inactive | inactive | inactive | inactive | inactive | inactive |
| C[C@@H](CNC1CCCCC1)OC(=O)c1ccccc1 | 3.16 µM (active) | inactive | – | inactive | inactive | inactive | – | – | – | – | inactive | – | inactive | – | 3.98 µM (active) | – | 5.73 µM (active) | – | – | – |
| CC[C@](C)(CN(C)C)OC(=O)c1ccccc1 | inactive | inactive | inactive | inactive | inactive | inactive | inactive | inactive | inactive | inactive | inactive | inactive | inactive | inactive | inactive | inactive | inactive | inactive | inactive | inactive |
| CCN(CCCCOC(=O)c1ccc(OC)c(OC)c1)[C@@H](C)Cc1ccc(OC)cc1 | inactive | – | – | – | – | inactive | inactive | inactive | inactive | – | inactive | inactive | – | inactive | inactive | inactive | – | inactive | inactive | inactive |
| COc1cc2nc(N3CCN(C(=O)[C@@H]4CCCO4)CC3)nc(N)c2cc1OC | inactive | inactive | inactive | inactive | inactive | inactive | inactive | inactive | inactive | inactive | inactive | inactive | inactive | inactive | inactive | inactive | inactive | inactive | inactive | inactive |
| CO[C@]1(NC(=O)[C@H](C(=O)O)c2ccc(O)cc2)C(=O)N2C(C(=O)O)=C(CSc3nnnn3C)CO[C@H]21 | inactive | inactive | inactive | inactive | inactive | inactive | inactive | inactive | inactive | inactive | – | inactive | inactive | inactive | inactive | inactive | inactive | inactive | inactive | inactive |
| COC(=O)[C@@H]1[C@@H]2C[C@H]3c4[nH]c5cc(OC)ccc5c4CCN3C[C@@H]2C[C@H](OC(=O)/C=C\c2cc(OC)c(OC)c(OC)c2)[C@H]1OC | – | inactive | – | – | inactive | – | – | – | – | – | – | – | inactive | 5.1 µM (active) | – | 3.55 µM (active) | 6.42 µM (active) | – | – | 3.16 µM (active) |
| CC1(C)S[C@@H]2[C@H](NC(=O)[C@@H](N)c3ccccc3)C(=O)N2[C@H]1C(=O)O[C@H]1OC(=O)c2ccccc21 | inactive | inactive | inactive | inactive | inactive | inactive | inactive | inactive | inactive | inactive | inactive | inactive | inactive | inactive | inactive | inactive | inactive | inactive | inactive | inactive |
| O=C(OC[C@@H](O)CO)c1ccccc1Nc1ccnc2cc(Cl)ccc12 | inactive | inactive | inactive | inactive | inactive | inactive | inactive | inactive | inactive | inactive | inactive | inactive | inactive | inactive | inactive | inactive | inactive | inactive | inactive | inactive |
| O=C(O)[C@@H]1[C@@H]2C[C@H]3c4[nH]c5ccccc5c4CCN3C[C@@H]2CC[C@@H]1O | – | – | – | – | – | – | – | inactive | – | inactive | – | – | – | – | inactive | inactive | inactive | inactive | – | – |
| NC[C@@H]1O[C@@H](O[C@H]2[C@H](O)[C@H](O[C@@H]3O[C@H](CO)[C@@H](O)[C@H](N)[C@@H]3O)[C@@H](N)C[C@H]2N)[C@H](N)C[C@@H]1O | inactive | inactive | inactive | inactive | inactive | inactive | inactive | inactive | inactive | inactive | inactive | inactive | inactive | inactive | inactive | inactive | inactive | inactive | inactive | inactive |
| CN1CCC[C@@H](CC2c3ccccc3Sc3ccccc32)C1 | inactive | inactive | inactive | inactive | – | inactive | inactive | – | – | – | inactive | inactive | inactive | – | inactive | – | – | inactive | inactive | – |
| C=Cc1c(C)c2cc3nc(cc4[nH]c(cc5nc(cc1[nH]2)C(C)=C5CCC(=O)O)c(CCC(=O)OC)c4C)[C@@]1(C)C3=CC=C(C(=O)OC)[C@H]1C(=O)OC (tested in a mixture with another compound) | 7.08 µM (active) | – | 11.2 µM (active) | inactive | inactive | – | 10 µM (active) | – | inactive | inactive | inactive | inactive | inactive | inactive | 4.47 µM (active) | 7.08 µM (active) | inactive | 5.01 µM (active) | 1.78 µM (active) | 6.31 µM (active) |
